Consider 36 compounds from PubChem BioAssay.

This test can be described thus: COS7 lysate on small-molecule microarray, probe aHis, 635 nm (AID 1123).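 Further: z-score combines 667nm fluorescence intensity with signal-to-noise per printed compound spot.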 The settings on record: COS7 cell lysate, fluorescence, higher = more signal.
As to `CN1C(=O)C2C=CC(C(O)C#Cc3ccccc3)N(Nc3ccccc3)C2C1=O` (stereo unspecified), the composite z-score is 2.96. The same measure for `CN(C)c1ccc(C(O)C2C=CC3C(=O)N(c4ccccc4)C(=O)C3N2Nc2ccc([N+](=O)[O-])cc2)cc1` (stereo unspecified): 2.1; for `CN(C)C(=O)[C@@]1(Cc2ccccc2CN=[N+]=[N-])N=C(c2ccc(OCCCO)cc2)O[C@H]1c1ccccc1CN=[N+]=[N-]`: 2.79; for `O=C1OCC=C[C@H]2OC34C=CCN(Cn5nnc6ccccc65)C(=O)[C@H]3N(CCCO)C(=O)[C@@H]4[C@@H]12` (stereo partly specified): -0.145. `C[N+](C)(C)CCCCCCNC(=O)[C@H]1C[C@H]2C(=O)N[C@@H](Cc3ccccc3)C(=O)N2[C@H]1c1ccc(O)cc1` gave a composite z-score of 1.05.

`COCCOC(=O)N1C(=O)[C@@]2(c3cc(C#CCCO)ccc31)[C@H](C(=O)Nc1nc3ccccc3s1)[C@H]1C(=O)O[C@H](c3ccccc3)[C@H](c3ccccc3)N1[C@@H]2c1ccccc1OCCO` came in with a composite z-score of 1.22. The value for `COc1cc2c(cc1OC)CN(C(=O)[C@@H]1[C@H]3C(=O)O[C@H](c4ccccc4)[C@H](c4ccccc4)N3[C@H](c3ccc(OCCO)cc3)[C@@]13C(=O)Nc1ccc(C#CC4(O)CCCCCC4)cc13)CC2` was 2.03.

`COc1cc(CO)cc(I)c1O[C@H]1C=C(C(=O)NCCO)C[C@@H](NCc2ccc(F)cc2)[C@@H]1O`: the composite z-score turned out to be 0.369. For the compound `[N-]=[N+]=NCc1ccccc1C[C@@]1(C(=O)NCc2ccccc2)N=C(c2ccc(OCCCO)cc2)O[C@@H]1c1ccccc1N=[N+]=[N-]`, the composite z-score was -0.0255. The value for `O=C(CS)NCCCCCNC(=O)[C@@H]1C[C@@H]2C(=O)N3CCC[C@H]3C(=O)N2[C@@H]1c1cccc(OCCO)c1` was 2.18; that for `C=C(C)c1cc2c(c(CCCCCC)n1)[Si](C(C)C)(C(C)C)OC2` was -0.369; that for `CCCCC(O)C1C=CC2C(=O)N(c3ccccc3)C(=O)C2N1Nc1ccc(C(C)C)cc1` (stereo unspecified) was 2.85.

Turning to `COCCOC(=O)N1C(=O)[C@@]2(c3cc(C#CC4=CCCCC4)ccc31)[C@H](c1ccc(OCCO)cc1)N1[C@H](c3ccccc3)[C@H](c3ccccc3)OC(=O)[C@H]1[C@@H]2C(=O)N1CCN(c2ncccn2)CC1`, the composite z-score was 0.477. The same measure for `C=C(COC)/C(=C/C[C@H](OC(C)=O)c1ccc(OCCO)cc1)c1cc(C(=O)OC)ccc1OC`: 0.685; for `CC1CC/C=C\[C@H]2OC34C=CCN(c5ccc(Cl)cc5)C(=O)[C@H]3N(CCCCCO)C(=O)[C@]4(C)C2C(=O)O1` (stereo partly specified): -0.779; for `CN1C(=O)C2C=CC(C(O)c3cccc(O)c3)N(Nc3ccccc3)C2C1=O` (stereo unspecified): 0.247. The value for `O=C1NC(=O)C2C1C=CC(C(O)c1c(F)cccc1Cl)N2Nc1ccc(Cl)cc1Cl` (stereo unspecified) was 3.11; that for `COc1ccc([Si](C)(C)[C@@H]2[C@@H](CCO)O[C@]3(C(=O)N(Cc4ccc(N5CCCCC5=O)cc4)c4ccccc43)[C@H]2C)cc1` was 0.828; that for `C=CCC(OC(C)=O)[C@@H]1[C@@H](N(Cc2cc3ccccc3o2)C(=O)c2ccc(C)cc2)c2cc(OCCCO)ccc2N1C(=O)Cc1ccc(OC)cc1` (stereo partly specified) was 0.59.

`CCOc1cc(C(O)C2C=CC3C(=O)N(C)C(=O)C3N2Nc2ccccc2)ccc1O` (stereo unspecified) had a composite z-score of 1.28.

In turn, `O=C(CS)NCCCCCCNC(=O)[C@H]1C[C@H]2C(=O)N[C@@H](Cc3ccccc3)C(=O)N2[C@H]1c1ccc(O)cc1` displayed a composite z-score of 2.18. The same measure for `CC(c1ccccc1)C(O)C1C=CC2C(=O)N(c3ccccc3)C(=O)C2N1Nc1ccc([N+](=O)[O-])cc1` (stereo unspecified): 2.95; for `COc1ccccc1CN1C(=O)c2ccccc2[C@@]2(Cc3ccccc3N(CC(F)(F)F)C2=O)[C@@H]1c1ccc(CO)cc1`: 0.384; for `COC(=O)C(CC#Cc1ccc2c(c1)[C@]1(C(=O)N2)[C@H](C(=O)N2CCN(c3ncccn3)CC2)[C@H]2C(=O)O[C@H](c3ccccc3)[C@H](c3ccccc3)N2[C@@H]1c1ccc(OCCO)cc1)C(=O)OC`: 1.41. Regarding `[N-]=[N+]=Nc1ccccc1[C@@H]1OC(c2ccc(OCCCO)cc2)=N[C@]1(Cc1ccccc1)C(=O)NCC(O)CO` (stereo partly specified), the composite z-score stood at 3.2. The same measure for `Cc1cc(C)c(C(O)C2C=CC3C(=O)NC(=O)C3N2Nc2ccc(Cl)cc2Cl)c(C)c1` (stereo unspecified): 2.94; for `COC(=O)c1c2oc(c1C(=O)OC)C(=O)N(Cc1ccccc1)Cc1cn(nn1)C[C@H](Cc1ccccc1)NC(=O)N[C@H](CO)CC2`: 0.87.

In turn, `C=CCNC(=O)[C@H]1[C@@H]2C(=O)O[C@@H](c3ccccc3)[C@@H](c3ccccc3)N2[C@@H](c2ccc(O)cc2)[C@]12C(=O)N(C(=O)OCCOC)c1ccccc12` yielded a composite z-score of 2.18. The value for `O=C1C=C(c2ccccc2)C(=O)c2ccc([C@H]3Oc4ccccc4S(=O)(=O)N4CCC[C@@H]34)cc21` was -0.811; that for `Cc1ccc(S[C@]2(C(=O)NCC(F)(F)F)CC(=O)N(C3CCCCC3)[C@@H]2c2ccc(CO)cc2I)cc1` was 2.01. The value for `COc1ccc(C#Cc2ccc3c(c2)[C@]2(C(=O)N3)[C@H](c3ccc(O)cc3)N3[C@H](c4ccccc4)[C@H](c4ccccc4)OC(=O)[C@H]3[C@@H]2C(=O)O)cc1` was 1.23. The same measure for `COC(=O)[C@@]1(Cc2ccc(OC)cc2)[C@@H]2C(=CC(=O)[C@H]2CC(=O)C(=O)N(C)C)CN1C(=O)c1ccccc1`: 2.47; for `CCOC(=O)c1ccc(NC(=O)O[C@H]2[C@H](OC(=O)Nc3ccc4c(c3)OCO4)[C@H](OC(=O)Nc3ccc4c(c3)OCO4)[C@@H](OC)O[C@@H]2CO)cc1`: 1.52; for `C=CCN1Cc2ccccc2[C@H]2OC(c3ccc(OCCCO)cc3)=N[C@@]2(CC=C)C1=O`: 2.78.

Take `CN(C)CCCNC(=O)[C@@]1(C)c2ccccc2C(=O)N(Cc2ccccc2)[C@H]1c1ccc(CO)cc1`: the composite z-score was -0.358.

As for `CCCCCCCCCCC(O)C1C=CC2C(=O)N(C)C(=O)C2N1NC(=O)OC(C)(C)C` (stereo unspecified), the composite z-score worked out at 1.24.
